The entries come from a sample that favours hits as a whole.
STK33 kin inh = inhibitors of human STK33 kinase; ADP-Glo luminescence, MBP substrate; Q9BYT3; inhibition, % at 12.5 µM; AID 2322; 27,000 tested, 0.44% active; in the data active = inhibition above about 20%
Target sequence (Q9BYT3 whole entry, looked up): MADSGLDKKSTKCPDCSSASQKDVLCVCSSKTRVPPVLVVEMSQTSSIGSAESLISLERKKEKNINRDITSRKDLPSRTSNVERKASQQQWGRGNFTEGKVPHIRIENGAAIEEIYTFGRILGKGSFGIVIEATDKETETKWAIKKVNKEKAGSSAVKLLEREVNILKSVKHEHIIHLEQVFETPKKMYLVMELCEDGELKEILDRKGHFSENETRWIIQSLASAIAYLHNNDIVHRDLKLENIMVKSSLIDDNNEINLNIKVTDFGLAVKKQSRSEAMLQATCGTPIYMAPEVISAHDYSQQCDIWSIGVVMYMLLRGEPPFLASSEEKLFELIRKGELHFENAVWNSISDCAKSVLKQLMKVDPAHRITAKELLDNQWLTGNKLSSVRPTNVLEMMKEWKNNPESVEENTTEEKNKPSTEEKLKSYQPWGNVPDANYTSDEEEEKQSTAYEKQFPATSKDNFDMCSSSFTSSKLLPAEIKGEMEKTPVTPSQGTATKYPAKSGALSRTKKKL
NOMO-1 viab = STK33 inhibitor candidate reducing NOMO-1 cell viability | NOMO-1 AML viability, CellTiter-Glo luminescence, 72 h | inhibition, % (no concentration beside the values) | 37,000 tested, 7.5% active; in the data active = inhibition above about 80%
PD-1 reversal = reversal of PD-1 mediated T-cell inhibition; primary human CD4 T cells, PD-L1 beads, CellTiter-Glo 96 h; activation, % (concentration not given with the values); 29,000 tested, under 10 active; call rule not given here;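 note: 0% = median vehicle wells and 100% = positive control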
The depositor's hits bear a star; ? = inconclusive; . = not tested or not shown.

SMILES	STK33 kin inh	NOMO-1 viab	PD-1 reversal
C[C@@H]1CN([C@H](C)CO)C(=O)c2cccc(NC(=O)NC3CCCCC3)c2O[C@@H]1CN(C)C(=O)Nc1ccc(C(F)(F)F)cc1	.	67	.
O=C(CCSc1nc2ccccc2s1)Nc1ccccc1Cl	0	27	.
O=S(=O)(C1=CC23CCCC2(C=C(S(=O)(=O)c2ccc(Cl)cc2)C3)C1)c1ccc(Cl)cc1 (stereo unspecified)	.	-6	-1
Cc1cc(O)c2c(c1)C(=O)c1cccc(O)c1C2=O	5	16	.
CS(=O)(=O)N(CC(=O)Nc1ccc(Cl)c(C(F)(F)F)c1)c1cccc(C(F)(F)F)c1	-9	?	-6
Cc1ccc(Cl)cc1N(CC(=O)Nc1ccc(C(F)(F)F)cc1)S(C)(=O)=O	-2	118*	-6
Cc1cc(C)nc(SCC(=O)N2c3ccccc3Sc3ccccc32)n1	1	-1	-2
O=C(CSc1nnnn1-c1ccccc1)Nc1cccc(Br)c1	4	-8	.
CC1CCC2(C)C(CC(O)C(O)C2(O)CO)C1(C)CCc1ccoc1 (stereo unspecified)	0	17	1
C[C@@H]1CN([C@@H](C)CO)C(=O)c2cccc(NC(=O)Nc3ccc(F)cc3)c2O[C@@H]1CN(C)Cc1ccc2c(c1)OCO2	.	23	-1
C=C(C)[C@@]12O[C@@H]1[C@@]1(C)C(=CC2=O)CC[C@@H](O)[C@@H]1C	-3	114*	0
COc1cc(O)cc2cc3c(c(O)c12)C(=O)C[C@@](C)(O)C3	-2	8	0
C[C@@H]1CN([C@H](C)CO)C(=O)c2cccc(NC(=O)Nc3ccc(C(F)(F)F)cc3)c2O[C@H]1CN(C)Cc1ccccc1	.	101*	-7
Cc1ccc(C(=O)CC2(O)C(=O)N(CCCC#N)c3ccccc32)o1 (stereo unspecified)	0	22	2
O=C(CSc1ncn(-c2ccccc2)n1)Nc1ccccc1Br	3	13	-2
NS(=O)(=O)c1ccc(N=Cc2c(O)[nH]c3ccccc23)cc1	94*	26	2
Cc1csc(NC(=O)CSc2nc(C34CC5CC(CC(C5)C3)C4)ccc2C#N)n1	.	105*	1
CC(=O)Nc1ccc(NC(=O)CCCN2C(=O)c3ccccc3C2=O)cc1	-2	-28	1
C[C@H]1CN([C@@H](C)CO)C(=O)Cc2cc(NS(=O)(=O)c3ccc(F)cc3)ccc2O[C@H]1CN(C)Cc1ccc(C(=O)Nc2ccccc2N)cc1	.	140*	-1
Cc1noc(C)c1S(=O)(=O)Nc1ccc2c(c1)C(=O)N([C@@H](C)CO)C[C@@H](C)[C@H](CN(C)Cc1ccc(C(=O)Nc3ccccc3N)cc1)O2	.	12	-2
CC1(C)CC(=O)C2=C(C1)N(Cc1ccco1)C(=O)C2(NC(=O)c1ccco1)C(F)(F)F (stereo unspecified)	-2	5	1
COc1ccc(S(=O)(=O)Nc2ccc3c(c2)C(=O)N([C@H](C)CO)C[C@@H](C)[C@@H](CN(C)Cc2ccc(Cl)c(Cl)c2)O3)cc1	.	116*	-2
COc1ccc(-c2cc(=O)c3c(OC)cc(OC)cc3o2)cc1	1	-7	.
Cc1cc(C(=O)Nc2cccc3c2O[C@H](CN(C)Cc2ccc(Oc4ccccc4)cc2)[C@H](C)CN([C@H](C)CO)C3=O)n(C)n1	.	19	-2
Nc1c(C(=O)NCc2ccccc2)c2nc3ccccc3nc2n1CCO	9	35	-1
SMILES	STK33 kin inh	NOMO-1 viab	PD-1 reversal
COc1cc(C(=O)N=C2C(C)=CC(=O)C=C2C)cc(OC)c1OC	.	135*	-6
C[C@@H]1CN([C@@H](C)CO)C(=O)c2cc(NC(=O)Nc3ccc(C(F)(F)F)cc3)ccc2O[C@@H]1CN(C)S(=O)(=O)c1ccc(Cl)cc1	.	8	-1
C[C@@H]1CN([C@@H](C)CO)C(=O)c2cccc(NC(=O)Nc3ccc(C(F)(F)F)cc3)c2O[C@@H]1CN(C)S(=O)(=O)c1ccc(Cl)cc1	.	122*	-11
C[C@H](CO)N1C[C@H](C)[C@@H](CN(C)Cc2ccccc2)Oc2c(NC(=O)NC3CCCCC3)cccc2C1=O	.	84*	-3
Cc1ccccc1N1C(=O)CC(SCC(=O)Nc2ccccc2)C1=O (stereo unspecified)	2	15	.
C[C@H]1CN([C@@H](C)CO)C(=O)c2cc(NC(=O)Nc3ccccc3)ccc2O[C@@H]1CN(C)Cc1ccc(Cl)c(Cl)c1	0	18	1
COc1cc([N+](=O)[O-])ccc1NC(=S)NCc1cccnc1	0	20	.
O=C1c2ccccc2C(=O)N1CCc1nc2ccccc2c(=O)n1-c1nc2ccccc2s1	0	15	0
COc1ccc(CN(C)C[C@@H]2Oc3ccc(NC(=O)Nc4ccc(OC)cc4)cc3CC(=O)N([C@@H](C)CO)C[C@@H]2C)cc1	-3	2	0
CNC[C@H]1Oc2c(NC(=O)c3nc4ccccc4s3)cccc2C(=O)N([C@@H](C)CO)C[C@@H]1C	.	16	1
CCCc1occc(=O)c1CC=O	1	9	.
C[C@@H]1CCCCO[C@@H](CN(C)Cc2ccc(C(F)(F)F)cc2)[C@@H](C)CN([C@H](C)CO)C(=O)c2cc(NS(=O)(=O)c3ccccc3)ccc2O1	-1	?	-2
COC(=O)c1sc(=S)sc1C(=O)OC	-4	96*	-8
C[C@@H]1CN([C@@H](C)CO)C(=O)c2cccc(NC(=O)c3ccc(-c4nccs4)cc3)c2O[C@H]1CN(C)Cc1ccc(C(=O)Nc2ccccc2N)cc1	.	126*	-1
O=C(CSc1nc(-c2ccccc2)cc(=O)[nH]1)NCC1CCCO1 (stereo unspecified)	0	16	.
Cc1ccc(S(=O)(=O)NC(Cc2c[nH]c3ccccc23)C(=O)O)cc1 (stereo unspecified)	-2	-9	.
C/C=C/C1=C(Cl)C(=O)[C@@H](O)[C@@]1(O)C(=O)OC	4	108*	-9
S=C(NCc1ccco1)NCC1CC(c2ccccc2)=NO1 (stereo unspecified)	.	-43	1
C[C@@H]1CCCCO[C@H](CN(C)C(=O)Nc2cccc3ccccc23)[C@@H](C)CN([C@H](C)CO)C(=O)c2cc(NS(=O)(=O)c3ccc(F)cc3)ccc2O1	3	94*	-4
C[C@@H]1CN([C@H](C)CO)C(=O)c2cccc(NC(=O)Nc3ccc(F)cc3)c2O[C@H]1CN(C)Cc1ccc(Cl)c(Cl)c1	.	96*	-3
COc1ccc(F)cc1S(=O)(=O)n1cnc2cc(C)c(C)cc21	1	48	.
C[C@H]1CN([C@@H](C)CO)C(=O)c2cc(NC(=O)Nc3ccc(F)cc3)ccc2O[C@H]1CN(C)Cc1ccc(C(=O)Nc2ccccc2N)cc1	.	?	0
Cc1cccc(NC(=O)/C=C/c2ccccc2)c1	.	29	0
